Measured values: the supplement of paper PMC7366291
Counter-ions that a name gives are not always drawn. ± gives the standard deviation of the averaged measurements.

What follows are compounds tested on Danio rerio Tg(wt1b:EGFP) embryo, pronephros (assay: pronephric angle neck segment to proximal convoluted tubule (mean of left and right), fold change vs DMSO control; higher = larger pronephric angle). Settings: 25 µM; exposure: 24-48 hpf.
Procedure, shortened: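 Each feature value is a fold change relative to the mean of same-day DMSO-treated embryos. Embryos of the Tg(wt1b:EGFP) zebrafish line, dechorionated, received 25 μM compound in 0.5% DMSO from 24 to 48 hpf at 28.5°C, in HEPES-buffered E3 with 0.003% PTU. Distances and angles were computed by a Fiji macro from 16 manually set reference points on maximum projections of dorsal pronephros images, and values beyond 2 SD of the feature mean were removed.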

Row | Compound | pronephric angle neck segment
1 | CCCC(C(=O)OCCN(CC)CC)(c1ccccc1)c1ccccc1 [Proadifen hydrochloride] | 1.03 ± 0.037
2 | COc1cc(Cc2cnc(N)nc2N)cc(OC)c1OC [Trimethoprim] | 1.05 ± 0.063
3 | Nc1ccc(S(=O)(=O)Nc2ccnn2-c2ccccc2)cc1 [Sulfaphenazole] | 1.02 ± 0.024
4 | CN1C(C(=O)Nc2ccccn2)=C(O)c2sccc2S1(=O)=O [Tenoxicam] | 0.999 ± 0.028
5 | CCc1cccc(CC)c1NC(=O)CN(CC(=O)O)CC(=O)O [Etifenin] | 1.01 ± 0.015
6 | Nc1nc(=S)c2ncn([C@@H]3O[C@H](CO)[C@@H](O)[C@H]3O)c2[nH]1 [Thioguanosine] | 1.03 ± 0.036
7 | COc1nc(N)nc2c1ncn2[C@@H]1O[C@H](CO)[C@@H](O)[C@@H]1O [Nelarabine] | 0.984 ± 0.073
8 | Cc1cc(C(C)(C)C)c(O)c(C)c1CC1=NCCN1 [Oxymetazoline hydrochloride] | 0.976 ± 0.042
9 | COCCOC(=O)C1=C(C)NC(C)=C(C(=O)OC(C)C)C1c1cccc([N+](=O)[O-])c1 (centres undefined) [Nimodipine] | 0.954 ± 0.049
10 | O=C(COc1ccc(Cl)cc1)N1CCN(Cc2ccc3c(c2)OCO3)CC1 [Fipexide hydrochloride] | 1.24 ± 0.11
11 | CC1(C)O[C@@H]2C[C@H]3[C@@H]4CCC5=CC(=O)CC[C@]5(C)[C@@]4(F)[C@@H](O)C[C@]3(C)[C@]2(C(=O)CCl)O1 [Halcinonide] | 1.14 ± 0.043
12 | CC(C)(C)NC[C@H](O)COc1nsnc1N1CCOCC1 [Timolol maleate salt] | 0.9989 ± 0.0023
13 | CN1C2CCCC1CC(NC(=O)c1nn(C)c3ccccc13)C2 (centres undefined) [Granisetron] | 1.04 ± 0.015
14 | COc1ccccc1N1CCN(CC(O)COc2cccc3ccccc23)CC1 (centres undefined) [Naftopidil dihydrochloride] | 0.966 ± 0.034
